# Source: PubChem BioAssay (NCATS)
# Values joined by “and” are separate entries in the source; they are usually repeats but may differ in a detail not shown here. Equal entries are not always repeated. Records with an inconclusive call do not appear. Entries that show only a call come without a potency. Active and inactive are the calls of the source. The call rests on the fitted dose curve; in most records, active means well fitted curve in the direction sought with a large enough effect; inconclusive means small, poorly fitted or top-dose-only effect, or another doubt; inactive means no such curve, though single readings can be large; an effect the other way counts as inactive or inconclusive.
# Experiments:
# [1] = biological target: N-terminal Xaa-Pro-Lys N-methyltransferase 1 (Homo sapiens) (UniProt Q9BV86); test: qHTS Assay for Inhibitors of N-terminal methyltransferase 1 (NTMT1): LOPAC validation of the NTMT1 SAHH-coupled ThioGlo3 Assay (AID 1347143); further: nearly all actives have a fitted effect of over 70% in size; further: potency means the concentration at half of the fitted maximal effect
# N-terminal Xaa-Pro-Lys N-methyltransferase 1 (Homo sapiens), sequence (Q9BV86 whole entry, looked up): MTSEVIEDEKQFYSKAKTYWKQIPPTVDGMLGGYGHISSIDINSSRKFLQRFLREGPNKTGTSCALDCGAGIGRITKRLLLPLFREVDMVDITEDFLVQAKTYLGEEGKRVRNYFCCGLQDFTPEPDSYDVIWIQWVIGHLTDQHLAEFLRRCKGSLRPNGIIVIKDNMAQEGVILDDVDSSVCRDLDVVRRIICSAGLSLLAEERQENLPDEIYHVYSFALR
# In short: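 Fluorescence read-out (excitation 340nm, emission 450nm) of SAH-derived thiol, measured via SAHH coupling and ThioGlo3, taken immediately and after a 30 min room-temperature reaction, then normalized to the background read. Enzyme: NTMT1 at 125nM; cofactor SAM 100uM in the added reagent.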
# [2] = tested on: Zika virus NS2B-NS3 protease (unlinked); test: Optimization of GU AMC qHTS for Zika virus inhibitors: Unlinked NS2B-NS3 protease assay (AID 1347151); further: nearly all actives have a fitted effect of over 80% in size; further: potency means the concentration at half of the fitted maximal effect
# In short: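 Unlinked protease (25 nM final); buffer 10 mM Tris-HCl pH 8.0 + 0.01% Tween 20; AMC substrate; 15 min RT, dark; Δfluorescence normalized to no-inhibitor/no-enzyme controls; 4-parameter Hill fit.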
# [3] = tested on: Zika virus NS2B-NS3 protease; test: Primary screen GU AMC qHTS for Zika virus inhibitors (AID 1347154); further: nearly all actives have a fitted effect of over 70% in size
# In short: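 Unlinked Zika NS2B hydrophilic domain/NS3 protease domain noncovalent complex (25 nM final) in 10 mM Tris-HCl pH 8.0, 0.01% Tween 20, with AMC peptide substrate. Fluorescence (ex 340, em 450 nm) change over 15 min, room temperature; percent inhibition fitted to 4-parameter Hill equation.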
# [4] = tested on: Zika virus NS2B-NS3 protease (linked construct); test: Confirmatory screen NINDS AMC qHTS for Zika virus inhibitors (AID 1347152); further: nearly all actives have a fitted effect of over 70% in size; further: potency means the concentration at half of the fitted maximal effect
# In short: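 Enzyme (1 nM, linked construct) was preincubated with compound for 15 minutes at room temperature in 10 mM Tris-HCl pH 8.0 with 0.01% Tween 20. Bz-Nle-Lys-Arg-Arg-AMC was then added to 10 microM, and AMC fluorescence was recorded immediately and after 15 minutes.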
# [5] = tested on: Zika virus NS2B-NS3 protease (unlinked complex); test: Confirmatory screen GU AMC qHTS for Zika virus inhibitors (AID 1347153); further: nearly all actives have a fitted effect of over 70% in size
# In short: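 Compounds were preincubated 15 min at room temperature with 25 nM noncovalent NS2B-NS3 protease at pH 8.0; AMC substrate added at 10 microM and 15-min fluorescence gain (340/450 nm) converted to percent inhibition, fitted 4-parameter.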
# [6] = Confirmatory screen GU Rhodamine qHTS for Zika virus inhibitors qHTS (AID 1347157); settings: purified enzyme assay, Rhodamine110 substrate fluorescence, 15 min
# In short: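 Unlinked NS2B/NS3, 25 nM; Rhod110 peptide, 1.5 microM; compounds, up to 114 microM. Reaction run 15 min at RT in 10 mM Tris-HCl pH 8.0, 0.01% Tween 20; kinetic fluorescence change fitted with a 4-parameter Hill model.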
# [7] = ZIKV-mCherry secondary qHTS for Zika virus inhibitors (AID 1347158); further: top concentration of the series differs between compounds
# In short: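 Vero cells, 5,000/well, plated overnight at 37 °C, then compound added and infected with recombinant ZIKV-mCherry at MOI 1 for 48-72 h. PFA-fixed, Hoechst nuclear stain, high-content imaging; cells with mCherry intensity above 450 RFU scored infected, reported as percent infection.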
structure (smiles),measurement,setting,value
CN1CC(=O)N/C1=N/C(=O)Nc1cccc(Cl)c1,Potency,[1],inactive
same,Potency,[2],inactive
same,Potency,[3],inactive
O=S(=O)(c1cccc2c(I)cccc12)N1CCCNCC1,Potency,[1],39.8 µM (active)
same,Potency,[2],inactive
same,Potency,[3],inactive
Cn1cc(C2=C(c3ccc(Cl)cc3Cl)C(=O)NC2=O)c2ccccc21,Potency,[1],inactive
same,Potency,[2],inactive
same,Potency,[3],inactive
O=C(O)CNC(=O)C(CS)Cc1ccccc1 (stereo not given),Potency,[1],inactive
same,Potency,[2],inactive
same,Potency,[3],inactive
O=C(Nc1ccc2c(c1)CCN(Cc1ncn[nH]1)C2)c1ccccc1-c1ccc(C(F)(F)F)cc1,Potency,[1],inactive
same,Potency,[2],inactive
CN1[C@@H](CC(=O)c2ccccc2)CCC[C@H]1C[C@H](O)c1ccccc1,Potency,[1],inactive
same,Potency,[2],inactive
same,Potency,[3],inactive
N[C@@H](CC(=O)O)C(=O)O,Potency,[1],inactive
same,Potency,[2],inactive
same,Potency,[3],inactive
Nc1nc2c(ncn2[C@@H]2O[C@H](CO)[C@@H](O)[C@@H]2O)c(=O)[nH]1,Potency,[1],inactive
same,Potency,[2],inactive
CC(C)NC[C@H](O)COc1cccc2[nH]ccc12,Potency,[1],inactive
same,Potency,[2],inactive
same,Potency,[3],inactive
O=C(Nc1ccncc1)c1cc([N+](=O)[O-])ccc1Cl,Potency,[1],inactive
same,Potency,[2],inactive
same,Potency,[3],inactive
O=C(O)c1cc(=O)c2c(Cl)cc(Cl)cc2[nH]1,Potency,[1],inactive
same,Potency,[2],inactive
same,Potency,[3],inactive
N[C@H](CCCP(=O)(O)O)C(=O)O,Potency,[1],inactive
same,Potency,[2],inactive
same,Potency,[3],inactive
CC12C(=O)OC(=O)C1(C)C1CCC2O1 (stereo not given),Potency,[1],inactive
same,Potency,[2],inactive
same,Potency,[3],inactive
CCCCCCCC/C=C\CCCCCCCC(=O)NCCO,Potency,[1],inactive
same,Potency,[2],inactive
same,Potency,[3],inactive
CCCCCCCCCCCCCCCC(=O)OC(CC(=O)O)C[N+](C)(C)C (stereo not given),Potency,[1],inactive
same,Potency,[2],inactive
same,Potency,[3],inactive
CCCN(CC1CC1)c1nc(C)nc(Nc2c(Cl)cc(Cl)cc2Cl)c1Cl,Potency,[1],inactive
same,Potency,[2],inactive
same,Potency,[3],inactive
S=c1[nH]c(-c2ccccc2)cn1-c1ccccc1,Potency,[1],6.31 µM (active)
same,Potency,[2],26.7 µM (active)
same,Potency,[4],inactive
same,outcome,[5],inactive
Cc1ccc(S(=O)(=O)/C=C/C#N)cc1,Potency,[1],5.62 µM (active)
same,Potency,[2],inactive
same,Potency,[3],inactive
NS(=O)(=O)C#Cc1ccccc1,Potency,[1],inactive
same,Potency,[2],inactive
same,Potency,[3],inactive
O=[N+]([O-])c1ccc2c(c1)S(=O)(=O)C=C2,Potency,[1],44.7 µM (active)
same,Potency,[2],inactive
same,Potency,[3],inactive
Cn1c(=O)c2[nH]c(-c3ccccc3)nc2n(C)c1=O,Potency,[1],79.4 µM (active)
same,Potency,[2],4.74 µM (active)
same,Potency,[4],21.5 µM (active)
COc1cccc(OC)c1OCCNCC1COc2ccccc2O1 (stereo not given),Potency,[1],inactive
same,Potency,[2],inactive
same,Potency,[3],inactive
CN1CCc2cccc3c2C1Cc1ccc(O)c(O)c1-3 (stereo not given),Potency,[1],20 µM (active)
same,Potency,[2],26.7 µM (active)
NCCSSCCN,Potency,[1],inactive
same,Potency,[2],inactive
O=C1NC(=O)/C(=C/c2ccc(-c3ccc(F)cc3O)o2)S1,Potency,[1],44.7 µM (active)
same,Potency,[2],21.2 µM (active)
same,Potency,[4],inactive
same,outcome,[5],inactive
COC(=O)C1=C(C)NC(C)=C(C(=O)OC)C1c1cccc(NC(=O)NCCCN2CCC(c3cccc(OC)c3)CC2)c1,outcome,[5],inactive
C=C[C@@H]1CN2CC[C@@H]1C[C@H]2[C@H](O)c1ccnc2ccc(OC)cc12,outcome,[5],inactive
O=C(Nc1cccc(C(=O)Nc2ccc(S(=O)(=O)O)c3cc(S(=O)(=O)O)cc(S(=O)(=O)O)c23)c1)Nc1cccc(C(=O)Nc2ccc(S(=O)(=O)O)c3cc(S(=O)(=O)O)cc(S(=O)(=O)O)c23)c1,Potency,[6],2.82 µM (active) and 1.41 µM (active)
same,outcome,[7],inactive
CCCCN(CC)c1nc(C)nc2c1c(C)cn2-c1c(C)cc(C)cc1C,Potency,[4],inactive
same,outcome,[5],inactive
CN(C)[C@@H]1C(=O)C(C(=O)NCN2CCCC2)=C(O)[C@@]2(O)C(=O)C3=C(O)c4c(O)cccc4[C@@](C)(O)C3C[C@@H]12 (stereo not given in full),outcome,[7],inactive
